# Sampled rows, rich in hits. Any-hit rate of the full collection: about 3.2%.
# TMEM16A act – TMEM16A chloride channel activators or potentiators, primary screen, cell-based, HTS; Anoctamin-1 (Mus musculus), Q8BHY3; HEK293 TMEM16A/YFP-H148Q/I152L, iodide quench fluorescence; hits give low values; B-score at 10 µM; 340,000 compounds, 0.3% hits; AID 623877, 2012;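 active = fluorescence-ratio B-score plate-corrected deviation score at least 3 library SD below zero, with starting fluorescence score within 5 deviations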;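 note: channel opened by trigger with iodide after compound preincubation; score built on the fluorescence ratio of max minus min over baseline; more negative score means more quench and so TMEM16A activation or potentiation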
# TMEM16A inh – TMEM16A chloride channel inhibitors, primary screen, cell-based, HTS; Anoctamin-1 (Mus musculus), Q8BHY3; HEK293 TMEM16A/YFP iodide influx fluorescence, ionomycin; normalized B-score (activity score, 25-100; higher = stronger inhibition) at 10 µM; 310,000 compounds, 1.2% hits;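 active = ratio plate-corrected score three or more library SD toward inhibition, starting fluorescence score within five deviations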;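 note: score derived from kinetic fluorescence span divided by baseline fluorescence per well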
# CHT allo act – CHT positive allosteric modulators, primary screen, cell-based, membrane potential dye, choline EC20; High affinity choline transporter 1 (Homo sapiens), Q9GZV3; CHT-expressing cells; hits give high values; LV-AA mutant CHT in HEK293 cells; B-score at 10 µM; 310,000 compounds, 0.49% hits;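 active = initial fluorescence not abnormally high and integrated response B-score, plate-corrected, over 3 SD above library mean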
# Target sequence (Q9GZV3 whole entry, looked up): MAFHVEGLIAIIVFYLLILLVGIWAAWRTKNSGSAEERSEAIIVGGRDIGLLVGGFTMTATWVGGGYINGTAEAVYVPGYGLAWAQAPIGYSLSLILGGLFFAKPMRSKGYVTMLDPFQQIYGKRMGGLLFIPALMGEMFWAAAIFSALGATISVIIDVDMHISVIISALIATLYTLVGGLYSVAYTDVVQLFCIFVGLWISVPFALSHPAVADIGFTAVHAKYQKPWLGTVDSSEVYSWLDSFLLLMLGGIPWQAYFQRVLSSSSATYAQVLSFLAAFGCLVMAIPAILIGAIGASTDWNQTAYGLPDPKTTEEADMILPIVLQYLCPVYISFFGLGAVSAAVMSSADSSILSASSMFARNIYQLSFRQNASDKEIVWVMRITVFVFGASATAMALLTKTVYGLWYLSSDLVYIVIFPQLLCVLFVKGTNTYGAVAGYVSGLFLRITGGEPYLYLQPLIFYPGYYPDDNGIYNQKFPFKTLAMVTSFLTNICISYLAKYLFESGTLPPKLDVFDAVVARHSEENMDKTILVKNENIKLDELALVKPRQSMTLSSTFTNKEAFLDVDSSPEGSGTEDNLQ
# CHT block – inhibitors of human choline transporter CHT; 310,000 compounds, 0.86% hits; CHT-expressing cells, membrane potential dye, choline response; hits give low values; AID 488975, 2010; High affinity choline transporter 1 (Homo sapiens), Q9GZV3; B-score at 10 µM;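 active = B-score over 3 SD under the library average, and starting fluorescence ratio not unusually high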;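 note: choline stimulus applied at its EC90 after an EC20 pre-addition; B-score computed on integrated fluorescence ratio after choline addition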
# HDAC3 inhib – HDAC3 deacetylase inhibitors, primary screen, biochemical, fluorescence, cell-free homogeneous; inhibition, % at 8.3 µM; 320,000 compounds, 0.15% hits; Histone deacetylase 3 (Homo sapiens), O15379; recombinant HDAC3, fluorogenic peptide/trypsin coupled; in the data active = inhibition above about 26%, passing the limit was not always enough; inconclusive = no clear call, values can overlap the other calls
# PHOSPHO1 inh – PubChem AID 1565; 290,000 compounds, 1.1% hits; Phosphoethanolamine/phosphocholine phosphatase (Homo sapiens), Q8TCT1; recombinant PHOSPHO1, absorbance phosphatase assay; inhibition, % at 13.3 µM; in the data active = inhibition above about 60%
# The depositor's hits bear a star; i = inactive; u = inconclusive; x = no result given.
SMILES,TMEM16A act,TMEM16A inh,CHT allo act,CHT block,HDAC3 inhib,PHOSPHO1 inh
Cc1ccc(NC(=S)NC(NC(=O)C(C)(C)C)C(Cl)(Cl)Cl)c(C)c1 (stereo not drawn),i,i,i,i,6,28
Cc1ccc(OCC(=O)N(Cc2cccc(Cl)c2)C2CCS(=O)(=O)C2)cc1C (stereo not drawn),-40*,i,i,i,1,48
Cc1nnc(SC(C)C(=O)Nc2ncc(Cl)cc2Cl)n1Cc1ccccc1 (stereo not drawn),-20*,i,i,i,1,28
Cc1csc2c(N3CCN(C(=O)Nc4ccccc4)CC3)ncnc12,i,25*,i,i,0,47
C=CCN1C(=O)/C(=C/C(=O)OC)S/C1=N\NC(=O)c1ccccc1,i,i,i,i,-9,42
COc1ccc(N2CCN(C(=O)CCS(=O)(=O)c3ccc(C)cc3)CC2)cc1,i,i,i,i,-6,x
Nc1nnnn1CC(=O)OCc1cccc(Br)c1,i,i,i,i,-2,29
CCOc1ccc(NC(=O)Nc2ccc(Cc3ccncc3)cc2)cc1,i,i,i,i,2,37
COc1cccc(N2CC(C(=O)NC3CCCCC3)CC2=O)c1 (stereo not drawn),i,i,i,i,-6,-4
CN(C)c1ccnc(Oc2ccccc2)c1C#N,i,x,x,x,x,19
COc1ccc(/C=N/NC(=O)c2nn(-c3ccc(Cl)cc3)c(=O)c3c(N)scc23)cc1,i,i,i,i,6,100*
O=C(NNc1nc2ccccc2nc1C(F)(F)F)c1ccccc1,i,i,i,i,-2,40
COc1ccc(CNC(=O)CN(C)S(=O)(=O)c2ccc3c(c2)c(=O)n(C)c(=O)n3C)cc1,i,i,i,i,2,38
CNC[C@H](CC1CCCCC1)NC[C@H](Cc1ccccc1)NCCC12CC3CC(CC(C3)C1)C2,i,100*,i,i,-8,25
C=CCNc1nnc(SC2CC(=O)N(c3ccc(OC)cc3)C2=O)s1 (stereo not drawn),i,i,i,i,-6,93*
C=CCn1c(-c2ccc(Cl)cc2)c[nH]c1=S,i,i,i,i,-2,94*
Cc1ccc(SCCNC(=O)/C=C/c2ccc(Cl)cc2)cc1,i,i,i,i,-4,-1
NS(=O)(=O)c1ccc(NNC(=O)c2cccs2)cc1,i,i,i,i,10,-1
COc1ccc(C2C=C(C)Nc3nc(SC)nn32)cc1 (stereo not drawn),i,i,i,i,-56,24
COc1ccc(OCc2nnc(SCC(=O)O)n2N)cc1,i,i,i,i,1,60*
COc1cccc(C2C(C(=O)OC(C)C)=C(C)N=c3s/c(=C\c4ccc(C(=O)O)cc4)c(=O)n32)c1 (stereo not drawn),-4.8*,i,i,i,6,15
CCN(CC)c1ccc(NC(=O)c2nc3nc(C)cc(C(F)F)n3n2)cc1,i,i,i,i,x,78*
CNC(=S)N/N=C/c1ccccc1Cl,i,i,i,i,x,-11
COc1cc(/C=C2\SC(=Nc3ccccc3)N(Cc3ccco3)C2=O)ccc1OC(C)C(=O)O (stereo not drawn),i,i,i,i,2,-9
COC1(c2ccccc2)NC(=S)NN=C1c1ccccc1 (stereo not drawn),i,i,i,i,2,75*
c1cc(-c2nnc3sc(C4CCCCC4)nn23)ccn1,i,i,i,i,-5,13
COc1ccc(/C=N/N=C2/CC(C)(C)Cc3n[nH]c(=O)cc32)cc1,-9.1*,i,i,i,1,21

# Screening data (PubChem)
